Screening results (PubChem BioAssay)
DUX4 inh = blocks DUX4-driven transcriptional activation; 293T-iDUX4 ZSCAN4-Gaussia luciferase reporter, 24 h; hits give low values; activity change, negative = inhibition, % (concentration not given with the values); 37,000 tested, 0.8% active;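 active = mean inhibition of at least 10% in the main channel, exceeding the control channel by a set limit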;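 also: 0% = median of neutral control wells and -100% = median of positive control wells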
* marks the source's active call; other numbers are inactive results; ! = not confirmed by another sample. Shown is part of a subset that was picked to be rich in hits.

SMILES | DUX4 inh
Cc1cccc(-c2ccc([C@@H]3[C@@H](CO)N4CCCCN(CCC(F)(F)F)C[C@@H]34)cc2)c1 | -55.5*
O=C(C[C@H]1C[C@@H]2c3cc(NC(=O)CC4CC4)ccc3O[C@@H]2[C@H](CO)O1)NCc1cccc(F)c1 | -4.5
CO[C@H]1CC[C@H]2CCN(C)C(=O)C[C@@H](c3ccccc3)CN(C)C(=O)c3cccc(C#N)c3OC[C@H]1O2 | -1.4
O=C(C[C@@H]1CC[C@H]2[C@@H](COC[C@@H](O)CN2CCc2ccccc2)O1)NCc1ccc(F)cc1 | -2.2
O=C(C[C@@H]1CC[C@H]2[C@@H](COC[C@H](O)CN2C(=O)c2ccccn2)O1)NC1CCC1 | 6.7
Cc1ccccc1-c1ccc(C2[C@@H]3CN(Cc4ccc5c(c4)OCO5)C[C@H]2N3)cc1 (some centres undefined) | -36.8*!
O=C(C[C@H]1C=C[C@@H](NC(=O)C2CCC2)[C@@H](CO)O1)NCCCN1CCOCC1 | 5.1
C[C@@H]1CN([C@H](C)CO)C(=O)CCCn2nncc2CO[C@H]1CN(C)Cc1ccc(C(=O)Nc2ccccc2N)cc1 | -21.6*
COc1ccc2c3c([nH]c2c1)[C@H](CO)N(Cc1ccc(F)cc1)CC31CN(C)C1 | -1.7
CC1C=NC(S(=O)(=O)N2CC[C@@H]3[C@H](CO)N(C)c4ccc(C#Cc5cccnc5)cc4[C@@H]32)=N1 (some centres undefined) | 18.8
COc1ccc(NC(=O)Nc2ccc3c(c2)[C@@H]2C[C@@H](CC(=O)N[C@@H](C)c4ccccc4)O[C@H](CO)[C@@H]2O3)cc1 | 4.1
C[C@@H]1CN([C@H](C)CO)C(=O)c2cc(C3=CCCC3)cnc2O[C@@H]1CN(C)C(=O)NC1CCCC1 | -1.9
C[C@H]1CN([C@@H](C)CO)C(=O)c2cc(NC(=O)c3ccncc3)ccc2O[C@@H]1CN(C)S(=O)(=O)c1ccc(Cl)cc1 | -2.2
COCC(=O)N1CC2(C1)[C@H](c1ccccc1)[C@@H](CO)N2C(=O)c1ccncc1 | 0.4
CCC(=O)N1[C@@H]2Cn3c(ccc(-c4ccccc4F)c3=O)[C@H]1[C@@H](C(=O)NC1CCC1)[C@@H]2CO | 5.3
c1cncc(CN2C[C@@H]3N[C@H](C2)C3c2ccc(-c3cccnc3)cc2)c1 (some centres undefined) | -2.7
COc1ccc2c3c(n(C)c2c1)[C@H](CO)N(C(=O)C1CCCC1)CC31CCN(C(=O)CC2CC2)CC1 | 6.4
C[C@@H]1CN([C@@H](C)CO)C(=O)c2c(c3ccccc3n2C)-c2ccccc2CO[C@H]1CN(C)Cc1cccc(O)c1 | -9.3
O=C(C[C@@H]1CC[C@@H]2[C@H](COC[C@@H](O)CN2C(=O)c2ccc(F)cc2)O1)NCCCN1CCOCC1 | 14.5
O=S(=O)(c1ccccc1)N1CCCCN2[C@H](C1)[C@H](c1ccc(C#Cc3cccnc3)cc1)[C@@H]2CO | -45.3*
Cc1ccc(S(=O)(=O)Nc2ccc3c(c2)CC(=O)N([C@@H](C)CO)C[C@H](C)[C@@H](CN(C)C(=O)Nc2ccc4c(c2)OCO4)O3)cc1 | -6.2
Cc1ccccc1S(=O)(=O)N1CCCCN2[C@@H](CO)[C@H](c3ccc(-c4cccc(F)c4)cc3)[C@@H]2C1 | -46.9*
CO[C@@H]1CN(C)C(=O)c2ccc(NC(=O)Cc3ccccc3)cc2OC[C@H](C)N(C(C)=O)C[C@H]1C | 5.7
C[C@H](O)C#Cc1ccc([C@H]2[C@H]3CN(S(=O)(=O)c4ccccc4)CCCCN3[C@H]2CO)cc1 | 1.9
C[C@H]1CN([C@@H](C)CO)C(=O)c2c(c3ccccc3n2C)-c2ccccc2CO[C@@H]1CN(C)S(=O)(=O)c1ccc([N+](=O)[O-])cc1 | -4.9
